# Measured values as given in paper PMC5700166.
# What was measured:
# [1] = biological target: T1, GST-Nv-NF-kB (Ser allele) (Nematostella vectensis, UniProt A7UNT2 2-411); assay: protein-binding microarray (PBM); PBM: ~300 nM protein, 6 mM HEPES pH 7.8, 80 mM KCl, 0.5 mM EDTA, 0.5 mM EGTA, 6% glycerol, 35 ng/ul poly-dIdC, 1% milk, 1 h, room temperature; Ap Aiptasia and Nv Nematostella (sea anemones) / Co Capsaspora / Aq Amphimedon (sponge) / Dm Drosophila / Hu human; RHD is the Rel homology domain; high values mean tight binding; conditions: dsDNA, one strand shown
# T1 sequence: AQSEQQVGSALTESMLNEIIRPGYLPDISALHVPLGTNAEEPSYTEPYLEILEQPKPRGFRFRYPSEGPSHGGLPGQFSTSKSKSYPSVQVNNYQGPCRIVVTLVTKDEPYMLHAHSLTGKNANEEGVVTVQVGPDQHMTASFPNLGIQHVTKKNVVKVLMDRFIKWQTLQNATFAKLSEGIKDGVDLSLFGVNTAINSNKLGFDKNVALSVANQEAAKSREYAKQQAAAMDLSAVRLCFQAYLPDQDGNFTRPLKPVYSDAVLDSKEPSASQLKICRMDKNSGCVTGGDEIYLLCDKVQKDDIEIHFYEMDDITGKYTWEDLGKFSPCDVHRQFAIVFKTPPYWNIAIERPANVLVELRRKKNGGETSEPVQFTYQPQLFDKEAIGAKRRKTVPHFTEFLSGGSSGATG
# [2] = biological target: GST-Hu-p50 (Homo sapiens, UniProt P19838 7-356); assay: as above; conditions: dsDNA, one strand shown
# Chain of GST-Hu-p50 (P19838 7-356): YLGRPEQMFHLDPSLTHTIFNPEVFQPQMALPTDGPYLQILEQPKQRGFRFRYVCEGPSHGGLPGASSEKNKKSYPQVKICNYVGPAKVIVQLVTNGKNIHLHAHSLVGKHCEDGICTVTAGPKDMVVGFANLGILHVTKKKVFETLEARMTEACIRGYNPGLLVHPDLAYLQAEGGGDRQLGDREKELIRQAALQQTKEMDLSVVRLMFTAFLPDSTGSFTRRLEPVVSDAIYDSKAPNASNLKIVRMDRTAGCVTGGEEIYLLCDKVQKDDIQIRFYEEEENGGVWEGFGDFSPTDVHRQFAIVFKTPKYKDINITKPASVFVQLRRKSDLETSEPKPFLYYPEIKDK
Sequence,binding signal [1] [z-score],binding signal [2] [z-score]
CCGATTAACATCAGGTAACTACCTGATGTTAATCGGGTCTTGATTCGCTTGACGCTGCTG,1.88,1.3
CCGATTAACATCAGGGGGTACCCTGATGTTAATCGGGTCTTGATTCGCTTGACGCTGCTG,4.11,4.44
CCGATTAACATCAAAACAACCCCTGATGTTAATCGGGTCTTGATTCGCTTGACGCTGCTG,2.19,3.88
CCGATTAACATCACGGGAAACTCTGATGTTAATCGGGTCTTGATTCGCTTGACGCTGCTG,3.54,2.31
CCGATTAACATCAGGGAAAGGAATGATGTTAATCGGGTCTTGATTCGCTTGACGCTGCTG,2.07,1.29
CCGATTAACATCAAACTTTCCCATGATGTTAATCGGGTCTTGATTCGCTTGACGCTGCTG,4.64,4.07
CCGATTAACATCACTTTACCCCCTGATGTTAATCGGGTCTTGATTCGCTTGACGCTGCTG,4.4,3.42
CCGATTAACATCAGAAAAAACCCTGATGTTAATCGGGTCTTGATTCGCTTGACGCTGCTG,5.08,4.96
CCGATTAACATCAGATTTTTCCCTGATGTTAATCGGGTCTTGATTCGCTTGACGCTGCTG,6.27,3.71
CCGATTAACATCAGGGAAAAAACTGATGTTAATCGGGTCTTGATTCGCTTGACGCTGCTG,6.38,4.02
CCGATTAACATCAAGGGATTTTCTGATGTTAATCGGGTCTTGATTCGCTTGACGCTGCTG,5.14,4.49
CCGATTAACATCAGGGGGTAGAATGATGTTAATCGGGTCTTGATTCGCTTGACGCTGCTG,4.04,3.9
CCGATTAACATCAAGGTAATTCCTGATGTTAATCGGGTCTTGATTCGCTTGACGCTGCTG,3.37,2.4
CCGATTAACATCAGGAAACTACCTGATGTTAATCGGGTCTTGATTCGCTTGACGCTGCTG,3.83,3.87
CCGATTAACATCAGGTTTTCCCATGATGTTAATCGGGTCTTGATTCGCTTGACGCTGCTG,5.41,3.27
CCGATTAACATCACGGAAACCCCTGATGTTAATCGGGTCTTGATTCGCTTGACGCTGCTG,3.87,4.6
CCGATTAACATCAGGGGGGGTACTGATGTTAATCGGGTCTTGATTCGCTTGACGCTGCTG,4.19,3.91
CCGATTAACATCAAATTCCCAAATGATGTTAATCGGGTCTTGATTCGCTTGACGCTGCTG,3.82,3.01
CCGATTAACATCAGGGGAGAAAATGATGTTAATCGGGTCTTGATTCGCTTGACGCTGCTG,5.87,4.88
CCGATTAACATCAGGAATTCCCATGATGTTAATCGGGTCTTGATTCGCTTGACGCTGCTG,5.66,4.39
CCGATTAACATCAGCACCCCCCCTGATGTTAATCGGGTCTTGATTCGCTTGACGCTGCTG,3.4,4.3
CCGATTAACATCAGGGGCAACCCTGATGTTAATCGGGTCTTGATTCGCTTGACGCTGCTG,1.9,3.13
CCGATTAACATCAGGGGGAAGCATGATGTTAATCGGGTCTTGATTCGCTTGACGCTGCTG,6.05,4.74
CCGATTAACATCAGACAATTCCCTGATGTTAATCGGGTCTTGATTCGCTTGACGCTGCTG,4.51,4.15

Sequence,binding signal [1] [z-score],binding signal [2] [z-score]
CCGATTAACATCAGAAATTACCATGATGTTAATCGGGTCTTGATTCGCTTGACGCTGCTG,3.08,2.24
CCGATTAACATCAGGGGTGGGAATGATGTTAATCGGGTCTTGATTCGCTTGACGCTGCTG,1.67,1.53
CCGATTAACATCAGGGAACTCCATGATGTTAATCGGGTCTTGATTCGCTTGACGCTGCTG,1.24,1.7
CCGATTAACATCAAAGGAATCCCTGATGTTAATCGGGTCTTGATTCGCTTGACGCTGCTG,1.78,1.2
CCGATTAACATCAGGGGTTACCCTGATGTTAATCGGGTCTTGATTCGCTTGACGCTGCTG,4.21,3.9
CCGATTAACATCAGGGAAAGAAATGATGTTAATCGGGTCTTGATTCGCTTGACGCTGCTG,3.86,2.62
CCGATTAACATCATTTATCCCGGTGATGTTAATCGGGTCTTGATTCGCTTGACGCTGCTG,1.28,1.33
CCGATTAACATCACGAGTTTCCCTGATGTTAATCGGGTCTTGATTCGCTTGACGCTGCTG,5.41,2.39
CCGATTAACATCAGGAATAACCCTGATGTTAATCGGGTCTTGATTCGCTTGACGCTGCTG,1.44,3.24
CCGATTAACATCAGGGAGGGTAATGATGTTAATCGGGTCTTGATTCGCTTGACGCTGCTG,2.16,1.6
CCGATTAACATCACGGGATTTCCTGATGTTAATCGGGTCTTGATTCGCTTGACGCTGCTG,3.47,3.82
CCGATTAACATCATGATGGGAAATGATGTTAATCGGGTCTTGATTCGCTTGACGCTGCTG,1.98,2.02
CCGATTAACATCATCTGGGAAAATGATGTTAATCGGGTCTTGATTCGCTTGACGCTGCTG,4.03,1.96
CCGATTAACATCAAACTCTCCCCTGATGTTAATCGGGTCTTGATTCGCTTGACGCTGCTG,4.93,4.08
CCGATTAACATCAGGGGAGCACCTGATGTTAATCGGGTCTTGATTCGCTTGACGCTGCTG,3.94,4.33
CCGATTAACATCAGGGGAGGTACTGATGTTAATCGGGTCTTGATTCGCTTGACGCTGCTG,4.46,3.17
CCGATTAACATCAAAAAGTTCCCTGATGTTAATCGGGTCTTGATTCGCTTGACGCTGCTG,5.17,4.09
CCGATTAACATCAAATATACCCCTGATGTTAATCGGGTCTTGATTCGCTTGACGCTGCTG,2.88,2.88
CCGATTAACATCACGGAATTACCTGATGTTAATCGGGTCTTGATTCGCTTGACGCTGCTG,3.86,2.38
CCGATTAACATCAGAACTTTCCCTGATGTTAATCGGGTCTTGATTCGCTTGACGCTGCTG,5.58,4.94
CCGATTAACATCAAGGGGGTCCCTGATGTTAATCGGGTCTTGATTCGCTTGACGCTGCTG,3.02,3.68
CCGATTAACATCAAAGCATTCCCTGATGTTAATCGGGTCTTGATTCGCTTGACGCTGCTG,2.52,2.12
CCGATTAACATCAAAGTGTCCCCTGATGTTAATCGGGTCTTGATTCGCTTGACGCTGCTG,4.51,3.85
